Source: PubChem (several laboratories)
CCHFV vOTU inh: blocks the CCHF virus ovarian tumor domain protease | AID 651958 | CCHFV vOTU protease, Pep-AMC fluorescence | inhibition, % at 11.5 µM | actives 0.55% (n = 370,000); in the data active = inhibition above about 30%
BJeLR lethal: BJeLR cell viability loss | BJeLR (HRASV12) viability, CellTiter-Glo ATP luminescence, 48 h | inhibition, % (test concentration not listed) | actives 0.17% (n = 300,000); in the data active = inhibition above about 50%
Sa ugtP lethal: growth inhibition of S. aureus ugtP deletion strain; growth inhibition, % (no concentration beside the values); S. aureus RN4220 ugtP deletion, OD600 growth, 16 h; AID 1259309; actives 0.54% (n = 330,000); in the data active = growth inhibition above about 68%
RecA splice inh: blocks M. tuberculosis RecA intein splicing; P9WHJ3; AID 2221; inhibition, % (no concentration beside the values); actives 0.75% (n = 290,000); cell-free RecA intein splicing, fluorescence; in the data active = inhibition above about 30%
Mtb hypoxia inh: reduces hypoxia-regulated biosensor signal in M. tuberculosis. M. tuberculosis hypoxia-regulated fluorescent reporter, fluorescence. fluorescence inhibition, % (concentration not given with the values). actives 0.1% (n = 300,000); in the data active = fluorescence inhibition mostly above about 23%, no sharp cut-off; inactive = mostly below about 17%
RN4220 kill: S. aureus RN4220 growth inhibition; AID 1259311; actives 0.33% (n = 330,000); inhibition, % (concentration not given with the values); OD600, 16 h; in the data active = inhibition above about 85%
GFP chromo cs: counter-screen GFP chromophore formation inhibition | cell-free GFP chromophore formation, fluorescence | actives 83% (n = 2,100) | shares compounds with RecA splice inh | EC50, µM; call rule not given here
Numbers stand for hits; – = inactive; · = no result given. Shown are actives, neighbours in structure and some others; about 1.6% of the full set was active somewhere.

SMILES	CCHFV vOTU inh	BJeLR lethal	Sa ugtP lethal	RecA splice inh	Mtb hypoxia inh	RN4220 kill	GFP chromo cs
Cn1c(SCC(=O)NCc2ccc(F)cc2)nc2ccccc21	–	–	–	31.0	–	–	–
C[C@@H]1CCCCO[C@H](CN(C)C(=O)Cc2ccccc2)[C@H](C)CN([C@@H](C)CO)C(=O)c2cc(NC(=O)Nc3ccc(F)cc3)ccc2O1	–	·	·	·	·	·	·
COc1ccc(C2CC(c3cccs3)=NN2C(=O)CCl)cc1OC (configuration not stated)	–	–	·	76.6	·	·	4.45
CCOC(=O)CC1=NN(c2ccccc2)C(=O)/C1=C\c1ccc(OC)cc1OC	–	–	·	47.5	·	·	0.405
Cc1ccc(NC(=O)c2nc(S(=O)(=O)Cc3ccccc3C)ncc2Cl)cc1C	–	–	·	38.9	·	·	1.3
COc1cccc(NC(=O)c2nc(S(C)(=O)=O)ncc2Cl)c1	–	–	·	63	·	·	25
CC(=O)Nc1ccc(NC(=O)CSc2ncc(C(=O)Nc3ccc(F)cc3)c(=O)n2C)cc1	–	–	–	32	–	–	–
CC(C)[C@H](NC(=O)OC(C)(C)C)c1nnc(S(=O)(=O)Cc2c(F)cccc2Cl)o1	–	–	–	56	–	–	23
COc1ccc(CNC(=O)C2CC=CC3CCN(Cc4ccccc4)C(=O)C32)cc1 (configuration not stated)	·	·	–	·	–	–	·
O=[N+]([O-])c1ccc2c(c1)C(=NO)c1cc(Cl)c(Cl)cc1-2	–	·	·	·	·	·	·
S=c1[nH]ncn1N=Cc1cccs1	·	·	–	·	–	–	·
CC1=NN(c2ccccc2)C(=O)/C1=C/c1c(O)n(-c2ccc(F)c(Cl)c2)[nH]c1=O	·	–	–	50.1	–	–	32.1
O=C1C=Cc2ccccc2C1=O	·	–	·	38.9	·	·	9.14
CC(C)c1[nH]nc2c1C(c1ccc(OC(=O)c3ccco3)cc1)C(C#N)=C(N)O2 (configuration not stated)	–	–	–	46	–	–	20
COc1ccc(CCNC(=O)c2cc(Cl)nc3ccccc23)cc1	–	–	–	–	–	–	·
COc1cc(C(c2c(C)[nH][nH]c2=O)c2c(C)[nH][nH]c2=O)cc(Cl)c1O	–	–	–	88.1	–	–	0.741
Cc1ccc(C(=O)NCc2ccc3c(c2)OCO3)c(Cl)c1	–	·	·	·	·	·	·
CC1=C(C(=O)O)N2C(=O)C(NC(=O)c3c(F)cccc3F)C2SC1 (configuration not stated)	–	·	–	·	–	–	·
CC(C)Cc1ccc(-c2cc(=O)[nH][nH]2)cc1	–	–	–	92.1	–	–	2.6
C#CCNC(=O)C1=CC(c2ccc(C(F)(F)F)cc2)C(CCCO)C(OCC)O1 (configuration not stated)	·	·	–	·	–	–	·
Cn1ccnc1Sc1cc(NCCCO)c([N+](=O)[O-])c2nonc12	–	–	·	67	·	·	14
COc1ccc(SCCN2CCC(NC(=O)OCc3ccccc3)CCC2=O)cc1 (configuration not stated)	·	·	–	·	–	–	·
CCOc1ccc(CN2CCN(CC3=Cc4cccc(OC)c4OC3)CC2CCO)cc1 (configuration not stated)	–	–	–	42	–	–	–
COC1=C(c2ccccc2)C(=O)c2ccccc2C1=O	–	·	–	69	–	–	14
C/C(CC(=O)Nc1cc(C)ccn1)=N\NC(=O)c1ccccc1C	–	–	·	50	·	·	34
SMILES	CCHFV vOTU inh	BJeLR lethal	Sa ugtP lethal	RecA splice inh	Mtb hypoxia inh	RN4220 kill	GFP chromo cs
COC(=O)c1ccccc1NC(=O)C1CCCC1	–	–	–	–	–	–	·
O=S1(=O)CCOCC(Cc2ccccc2)N1Cc1ccc(Cl)cc1 (configuration not stated)	·	·	–	·	–	–	·
CS(=O)(=O)C1=NSC2=NC(=O)/C(=C\c3ccc(OC(=O)c4ccco4)cc3)C(=N)N21	·	–	·	35.0	·	·	–
CCOC(=O)C1=C(O)c2ccccc2C(=O)/C1=C\c1ccc(CC)cc1	·	–	–	49	–	–	5.1
CCCc1ccc(/C=C2\C(=O)c3ccccc3C(O)=C2C(=O)OCC)cc1	·	–	·	36	·	·	10
CC1=NN(c2ccccc2)C(=O)/C1=C\c1c(C)[nH]n(-c2ccccc2)c1=O	–	–	–	–	–	–	·
CCn1c(C=Cc2ccccc2)nc2ccccc2c1=O	·	·	–	·	–	–	·
O=C1NC(Cc2ccccc2)C(=O)N2C1C[C@@]1(Br)c3ccccc3N(S(=O)(=O)c3ccc(F)cc3)C21 (some centres not stated)	·	·	–	·	–	–	·
COC(=O)[C@@]1(Cc2ccc(OC)cc2)C2c3cc(C(=O)N(C)C)n(CCSCCO)c3CC2CN1C(=O)c1ccccc1 (some centres not stated)	·	·	–	·	–	–	·
CC(CC(=O)Nc1cc(C)ccn1)=NNC(=O)c1ccc(C(C)(C)C)cc1	·	·	–	·	–	–	·
CCCCNC(=O)OC1CC2CCCC(=O)N3CCC(C1)C23 (configuration not stated)	·	·	–	·	–	–	·
CC(=O)c1ccc(N=Nc2ccc(C)cc2)cc1	–	–	–	–	–	–	·
Cc1nnc(NN=Cc2ccc(-c3ccccc3F)o2)n1N	·	·	–	·	–	–	·
CCOC(=O)C1=C(C)OC(N)=C(C#N)C1c1ccsc1 (configuration not stated)	·	–	–	–	–	–	·
O=C(CSc1ncnc2c1nnn2-c1ccc(F)cc1)NCC1CCCO1 (configuration not stated)	–	–	–	38.3	–	–	8.91
O=C1c2ccccc2C(=O)C12OC2c1ccc(Cl)cc1 (configuration not stated)	·	–	·	71.6	·	·	–
CC(=O)c1c(Cl)nc2cccc3c2c1-c1ccccc1C3=O	–	–	·	33	·	·	–
Cc1ccc2c(c1)C1C(CO2)C(c2ccccc2)[C@]2(C)C(=O)Nc3cc(F)ccc3C(=O)N12 (some centres not stated)	·	·	–	·	–	–	·
Cc1ccc(-n2nnc3c(SCC(=O)NCC4CCCO4)ncnc32)cc1 (configuration not stated)	·	–	–	39.6	–	–	–
O=c1[nH]cc(N=Cc2cc(Cl)cc(Cl)c2O)c(=O)[nH]1	–	–	–	76.8	–	–	13.4
CC1CN(C(C)CO)C(=O)c2cc(NS(C)(=O)=O)ccc2OC1CN(C)Cc1ccc(C(=O)O)cc1 (configuration not stated)	·	·	–	·	–	–	·
Nc1nc(N)c2cc(Sc3ccc(Cl)cc3)ccc2n1	–	·	·	·	·	·	·
N#C/C(=C\c1cc([N+](=O)[O-])ccc1Cl)C(N)=O	–	–	–	–	–	–	·
O=C(CC1CC=CCC(NC(=O)OCC2c3ccccc3-c3ccccc32)C(=O)OCC(Cc2ccccc2)NC1=O)NCCO (configuration not stated)	·	·	–	·	–	–	·
O=C(CCS(=O)NCc1ccccc1)NCc1ccccc1 (configuration not stated)	·	–	·	59	·	·	–
COc1cc(/C=C(\C#N)C(=O)c2c[nH]c3ccccc23)cc(OC)c1O	–	–	–	92	–	–	5.2
CCOC(=O)C1=C(Cc2ccc(OC)cc2)C(=O)c2ccccc2C1=O	·	·	–	·	–	–	·
CS(=O)(=O)N1CCC(Oc2ccccc2C(=O)N2CCCCC2CO)CC1 (configuration not stated)	–	–	–	48	–	–	–
